From PubChem BioAssay (NCATS)
Several values for one entry are separate records, joined by “and”; a condition that tells them apart may be missing. Identical values can stand only once. Records with an inconclusive call do not appear. Activity calls are given as the source filed them. Unless noted, calls come from the whole dose curve; as a rule, active = well fitted curve in the direction sought with a large enough effect; inconclusive = small, poorly fitted or top-dose-only effect, or another doubt; inactive = no such curve, though single readings can be large; an effect the other way counts as inactive or inconclusive.

How the values were obtained:
[1] = Primary qHTS for small molecule stabilizers of the endoplasmic reticulum resident proteome: Secreted ER Calcium Modulated Protein (SERCaMP) assay (AID 1508630); note: % is set by controls: 0 for no effect and ±100 for the full control effect
How it was run: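 GLuc-SERCaMP-expressing SH-SY5Y cells, pretreated 16 h with compound, are challenged with thapsigargin to empty ER calcium stores; after 4 h, coelenterazine is added directly to the medium and luminescence is imaged.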

[2] = Primary qHTS for inhibitors of nuclear receptor binding SET domain protein 2 (NSD2) in an isogenic RCH-ACV NSD2 p.E1099K mutant (9B) (AID 1645876); note: nearly all actives have a fitted effect of over 70% in size; note: potency is the fitted concentration of half-maximal effect
[3] = Primary qHTS for inhibitors of nuclear receptor binding SET domain protein 2 (NSD2) in an RCH-ACV wild type WT cells (2C) (AID 1645877); note: nearly all actives have a fitted effect of over 70% in size; note: potency is the fitted concentration of half-maximal effect
[4] = biological target: Catechol O-methyltransferase (Homo sapiens) (UniProt P21964); test: Confirmatory Screen for Target Class Profiling of Small Molecule Inhibitors of Methyltransferases (AID 1745852; calls by dose curve; note: potency is the fitted concentration of half-maximal effect; for activity change, negative = inhibition: % is set by controls: 0 for no effect and ±100 for the full control effect); settings: MTase-Glo luminescence, SAH detection, recombinant enzyme; measured here: COMT max response; stronger effect = lower value
[5] = biological target: Guanidinoacetate N-methyltransferase (Homo sapiens) (UniProt Q14353); test: as above; settings: MTase-Glo luminescence, SAH detection, recombinant enzyme; activity change, negative = inhibition: at 57.3 µM (top of the series) unless noted
[6] = biological target: Rap guanine nucleotide exchange factor 3 (Homo sapiens) (UniProt O95398); test: Confirmatory qHTS for agonist of cAMP-regulated guanine nucleotide exchange factor 3 (EPAC1) (AID 1645881);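 note: EPAC1 catalysed release of BODIPY-GDP from Rap1B seen as fluorescence loss; 100% = effect of cAMP agonist control; nearly all actives have a fitted effect of over 75% in size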
[7] = biological target: Rap guanine nucleotide exchange factor 4 (Homo sapiens) (UniProt Q8WZA2); test: Confirmatory qHTS for agonist of cAMP-regulated guanine nucleotide exchange factor 4 (EPAC2) (AID 1645884);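 note: nucleotide exchange releases bodipy-GDP from Rap1 and this lowers its fluorescence; % is set by controls: 0 for no effect and ±100 for the full control effect; nearly all actives have a fitted effect of over 65% in size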
[8] = biological target: Rap guanine nucleotide exchange factor 4 (Homo sapiens) (UniProt Q8WZA2); test: Confirmatory qHTS for antagonist of cAMP-regulated guanine nucleotide exchange factor 4 (EPAC2) (AID 1645885); settings: EPAC2 Rap1B-BODIPY-GDP exchange fluorescence, biochemical; note: potency is the fitted concentration of half-maximal effect; nearly all actives have a fitted effect of over 25% in size
[9] = biological target: Cytochrome P450 2D6 (Homo sapiens) (UniProt P10635); test: Cytochrome P450 family 2 subfamily D member 6 (CYP2D6) small molecule antagonists: luciferase biochemical (cell-free) qHTS assay (AID 1645840; active = well fitted curve in the direction sought with a large enough effect in the repeat runs; an effect the other way counts as inactive or inconclusive; note: % is set by controls: 0 for no effect and ±100 for the full control effect; nearly all actives have a fitted effect of over 55% in size)
How it was run: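 P450-Glo luminescent screen: recombinant CYP2D6 enzyme–proluciferin substrate mix preincubated with compound 10 min at room temperature, then NADPH regeneration added for 1 h at room temperature. Detection reagent added for 20 min; luciferin light read as relative luminescence units.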

Sequence of Rap guanine nucleotide exchange factor 4 (Homo sapiens) (Q8WZA2 whole entry, looked up): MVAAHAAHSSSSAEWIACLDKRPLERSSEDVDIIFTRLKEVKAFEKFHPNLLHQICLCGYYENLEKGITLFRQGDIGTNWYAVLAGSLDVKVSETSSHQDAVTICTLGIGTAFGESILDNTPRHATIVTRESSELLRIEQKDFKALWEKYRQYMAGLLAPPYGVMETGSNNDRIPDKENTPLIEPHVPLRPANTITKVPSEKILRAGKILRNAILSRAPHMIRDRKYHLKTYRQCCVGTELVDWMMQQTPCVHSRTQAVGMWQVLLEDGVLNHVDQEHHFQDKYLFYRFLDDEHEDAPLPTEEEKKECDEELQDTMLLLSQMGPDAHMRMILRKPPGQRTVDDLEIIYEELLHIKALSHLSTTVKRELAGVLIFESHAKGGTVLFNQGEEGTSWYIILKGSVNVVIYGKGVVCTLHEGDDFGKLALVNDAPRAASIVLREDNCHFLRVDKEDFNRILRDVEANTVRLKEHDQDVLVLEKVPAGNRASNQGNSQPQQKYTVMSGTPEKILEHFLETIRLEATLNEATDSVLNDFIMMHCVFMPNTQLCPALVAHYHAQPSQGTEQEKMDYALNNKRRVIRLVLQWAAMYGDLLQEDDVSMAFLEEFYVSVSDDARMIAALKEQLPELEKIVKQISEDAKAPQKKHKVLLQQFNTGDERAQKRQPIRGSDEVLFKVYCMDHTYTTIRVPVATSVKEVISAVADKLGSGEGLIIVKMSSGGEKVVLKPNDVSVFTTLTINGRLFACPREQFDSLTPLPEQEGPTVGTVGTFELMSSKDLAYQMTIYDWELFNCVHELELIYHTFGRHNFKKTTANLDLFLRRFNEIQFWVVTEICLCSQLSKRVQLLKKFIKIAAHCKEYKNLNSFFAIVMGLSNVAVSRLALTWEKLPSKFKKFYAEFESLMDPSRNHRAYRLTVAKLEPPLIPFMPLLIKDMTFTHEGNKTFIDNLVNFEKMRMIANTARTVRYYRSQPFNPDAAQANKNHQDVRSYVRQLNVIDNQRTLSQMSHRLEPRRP
Sequence of Catechol O-methyltransferase (Homo sapiens) (P21964 whole entry, looked up): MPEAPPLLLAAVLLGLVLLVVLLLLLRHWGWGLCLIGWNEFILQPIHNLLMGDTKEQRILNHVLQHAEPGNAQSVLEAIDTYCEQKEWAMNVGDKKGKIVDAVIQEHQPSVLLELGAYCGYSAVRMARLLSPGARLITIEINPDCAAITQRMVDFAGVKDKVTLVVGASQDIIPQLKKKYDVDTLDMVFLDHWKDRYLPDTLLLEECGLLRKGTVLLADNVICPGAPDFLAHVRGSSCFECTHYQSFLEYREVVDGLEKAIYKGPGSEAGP
Sequence of Cytochrome P450 2D6 (Homo sapiens) (P10635 whole entry, looked up): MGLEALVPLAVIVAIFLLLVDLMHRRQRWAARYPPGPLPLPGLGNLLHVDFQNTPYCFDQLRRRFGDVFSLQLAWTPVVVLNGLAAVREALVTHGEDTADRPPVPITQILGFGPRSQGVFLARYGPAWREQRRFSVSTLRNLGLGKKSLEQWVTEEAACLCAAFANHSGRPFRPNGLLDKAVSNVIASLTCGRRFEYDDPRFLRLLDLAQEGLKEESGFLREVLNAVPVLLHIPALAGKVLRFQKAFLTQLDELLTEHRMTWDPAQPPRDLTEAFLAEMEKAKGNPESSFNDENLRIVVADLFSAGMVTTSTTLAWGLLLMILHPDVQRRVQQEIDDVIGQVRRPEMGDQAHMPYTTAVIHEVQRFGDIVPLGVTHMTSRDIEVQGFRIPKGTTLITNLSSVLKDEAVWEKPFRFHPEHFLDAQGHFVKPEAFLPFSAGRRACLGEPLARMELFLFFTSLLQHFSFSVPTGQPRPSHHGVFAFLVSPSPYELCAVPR
Sequence of Rap guanine nucleotide exchange factor 3 (Homo sapiens) (O95398 whole entry, looked up): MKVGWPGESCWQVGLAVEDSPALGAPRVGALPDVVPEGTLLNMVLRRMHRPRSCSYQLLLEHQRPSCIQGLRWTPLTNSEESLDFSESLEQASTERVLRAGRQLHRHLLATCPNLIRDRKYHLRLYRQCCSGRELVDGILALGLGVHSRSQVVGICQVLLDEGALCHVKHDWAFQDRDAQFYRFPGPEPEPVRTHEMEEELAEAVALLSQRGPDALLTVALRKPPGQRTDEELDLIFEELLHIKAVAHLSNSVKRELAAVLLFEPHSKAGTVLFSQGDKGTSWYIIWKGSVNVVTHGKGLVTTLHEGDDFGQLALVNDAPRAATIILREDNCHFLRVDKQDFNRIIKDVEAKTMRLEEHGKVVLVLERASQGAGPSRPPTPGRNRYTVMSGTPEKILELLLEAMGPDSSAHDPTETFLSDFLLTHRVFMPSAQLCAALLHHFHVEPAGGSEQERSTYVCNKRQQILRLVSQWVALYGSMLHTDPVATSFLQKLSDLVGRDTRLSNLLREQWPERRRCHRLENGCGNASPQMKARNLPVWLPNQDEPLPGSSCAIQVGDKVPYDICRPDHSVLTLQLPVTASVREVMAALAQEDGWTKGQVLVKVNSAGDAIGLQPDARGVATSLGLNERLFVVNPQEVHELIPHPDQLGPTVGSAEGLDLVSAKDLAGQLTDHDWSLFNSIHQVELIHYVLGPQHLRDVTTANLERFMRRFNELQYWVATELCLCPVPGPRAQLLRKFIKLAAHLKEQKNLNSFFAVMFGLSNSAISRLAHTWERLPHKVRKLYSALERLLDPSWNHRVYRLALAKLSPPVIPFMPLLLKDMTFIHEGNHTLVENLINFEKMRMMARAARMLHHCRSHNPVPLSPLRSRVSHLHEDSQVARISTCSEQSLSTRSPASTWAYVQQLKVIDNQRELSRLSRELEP

Cc1cn2cc(C(=O)N(C)CCO)cc(N[C@@H]3CCOc4cccc(C)c43)c2n1
Potency [1]: inactive
Potency [2]: inactive
Potency [3]: inactive

CC(O)C1C(=O)N2C(C(=O)O)=C(SC3CNC(C(=O)N(C)C)C3)C(C)C12 (stereo not given)
Potency [1]: inactive
Potency [2]: inactive
Potency [3]: inactive

Cc1ccc(-c2ncn(-c3ccc(Nc4nccc(-c5cccc(N6CCOCC6)c5)n4)cc3)n2)cn1
Potency [1]: inactive
Potency [2]: 1.05 µM (active)
Potency [3]: 662 nM (active)

Cc1ccc(C(N)=O)cc1Nc1nccc(-c2cn(C(C)C)c3cnccc23)n1
Potency [1]: inactive
Potency [2]: 3.32 µM (active)
Potency [3]: 1660 nM (active)
activity [4]: -56.6%
Potency [5]: 27100 nM (active)

c1nc2nc(Nc3ccc(N4CCOCC4)cc3)nc(NC3CCCCC3)c2[nH]1
Potency [1]: inactive
Potency [2]: 632 nM (active) and 662 nM (active)
Potency [3]: 563 nM (active) and 525 nM (active)

C[C@@H](Oc1cc(-n2cnc3ccc(CN4CCN(C)CC4)cc32)sc1C(N)=O)c1ccccc1C(F)(F)F
Potency [1]: inactive
Potency [2]: 0.0295 µM (active)
Potency [3]: 41.7 nM (active)

C[C@]1(CO)CN(c2cc(C(=O)Nc3ccc4c(c3)-c3c(c(C(N)=O)nn3-c3ccc(F)cc3)CC4)c(Cl)cn2)C[C@@]1(C)CO
Potency [1]: inactive
Potency [2]: 3.25 µM (active)
Potency [3]: 3250 nM (active)

CN(c1ncccc1CNc1nc(Nc2ccc3c(c2)CC(=O)N3)ncc1C(F)(F)F)S(C)(=O)=O
Potency [1]: inactive
Potency [2]: 5.17 µM (active)
Potency [3]: 8330 nM (active)

CC(C)c1ccc(Cn2ccc3c4c(N)nc(NC5CC5)nc4ccc32)cc1
Potency [1]: inactive
Potency [2]: 0.372 µM (active)
Potency [3]: 417 nM (active)

NC(=O)c1cccc2cn(-c3ccc([C@@H]4CCCNC4)cc3)nc12
Potency [1]: inactive
Potency [2]: 4.59 µM (active) and 2.63 µM (active)
Potency [3]: 2.9 µM (active) and 2.35 µM (active)

C[C@@H]1CN(CC(=O)Nc2ccc3c(c2)Cc2cccc(-c4cc(=O)cc(N5CCOCC5)o4)c2S3)C[C@H](C)O1
Potency [1]: inactive
Potency [2]: 5.9 µM (active)
Potency [3]: 4680 nM (active)

CCc1c2c(nc3ccc(O)cc13)-c1cc3c(c(=O)n1C2)COC(=O)[C@]3(O)CC
Potency [1]: inactive
Potency [2]: 0.0083 µM (active)
Potency [3]: 4.7 nM (active)

Cc1nc(N)ncc1-c1nc(N2CCOCC2)c2sc(C(C)(C)O)cc2n1
Potency [1]: inactive
Potency [2]: 81.7 nM (active) and 590 nM (active)
Potency [3]: 115 nM (active) and 468 nM (active)

CC1COC2(CCN(c3nc(=O)c4cc(C(F)(F)F)cc([N+](=O)[O-])c4s3)CC2)O1 (stereo not given)
Potency [1]: inactive
Potency [2]: inactive
Potency [3]: inactive

CC[C@@]1(O)C(=O)OCc2c1cc1n(c2=O)Cc2cc3cc(O)ccc3nc2-1
Potency [1]: inactive
Potency [2]: 0.0209 µM (active)
Potency [3]: 11.8 nM (active)

O=c1[nH]nc(Sc2ncc([N+](=O)[O-])s2)n1-c1ccc2c(c1)OCCO2
Potency [1]: inactive
Potency [2]: 7.42 µM (active)
Potency [3]: 7420 nM (active)

CN[C@H]1CCc2cc(OC)c(OC)c(OC)c2-c2ccc(OC)c(=O)cc21
Potency [1]: inactive
Potency [2]: 0.105 µM (active)
Potency [3]: 118 nM (active)

CCN1CCN(Cc2ccc(-c3cc4c(N[C@H](C)c5ccccc5)ncnc4[nH]3)cc2)CC1
Potency [1]: inactive
Potency [2]: 9.34 µM (active)
Potency [3]: 7420 nM (active)

CC(C)(C)c1cc(C(C)(C)C)c(NC(=O)c2c[nH]c3ccccc3c2=O)cc1O
Potency [1]: inactive
Potency [2]: 14.8 µM (active)
Potency [3]: 16600 nM (active)

C[C@]12CC[C@H](O)CC1=CCC1C2CC[C@]2(C)C(n3cnc4ccccc43)=CCC12 (stereo not given in full)
Potency [1]: inactive
Potency [2]: inactive
Potency [3]: inactive

CN1c2cc(O)c(N=NC(N)=O)cc2CC1S(=O)(=O)O (stereo not given)
Potency [1]: inactive
Potency [2]: inactive
Potency [3]: inactive

Cc1cc(Nc2cc(NC(=O)c3c(Cl)cccc3Cl)ccn2)nc(N)n1
Potency [1]: inactive
Potency [2]: 0.417 µM (active)
Potency [3]: 291 nM (active)

Cc1cc(Nc2cc(N3CCN(C)CC3)nc(Sc3ccc(NC(=O)C4CC4)cc3)n2)n[nH]1
Potency [1]: inactive
Potency [2]: 0.296 µM (active)
Potency [3]: 46.8 nM (active)
activity [4]: -3.34%
activity change, negative = inhibition [5]: -2.28%

CC(C)(C)NC(=O)[C@H]1CN(Cc2cccnc2)CCN1C[C@@H](O)C[C@@H](Cc1ccccc1)C(=O)N[C@H]1c2ccccc2C[C@H]1O
Potency [1]: inactive
outcome [6]: inactive
outcome [7]: inactive
Potency [8]: 44100 nM (active)

CCCCOc1c(C(=O)c2c(F)cc(C)cc2F)cnc2n[nH]cc12
Potency [9]: inactive
Potency [2]: 0.817 µM (active)
Potency [3]: 578 nM (active) and 235 nM (active)
